The nature of assay [1]: ATG_CRE_CIS: Attagene CIS-FACTORIAL HepG2 Assay for human cAMP Responsive Element (CRE) binding protein 3 (AID 2282926). Conditions: HepG2 CRE cis-reporter, Attagene multiplexed mRNA; actives raise or lower the signal. In a few lines:
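Cells carrying cis-regulated reporter constructs respond through their own endogenous factors. After 24 h treatment, RNA is reverse-transcribed, amplified, labelled and sized by capillary electrophoresis; up- and down-regulation are both scored against vehicle.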

Assay [2] addresses CCAAT/enhancer-binding protein beta (Homo sapiens) (UniProt P17676). Kind of assay: ATG_C_EBP_CIS: Attagene CIS-FACTORIAL HepG2 Assay for human CCAAT/Enhancer Binding Protein (C/EBP) beta (AID 2282927). Conditions: HepG2 Attagene cis-factorial transcription factor reporter; actives raise or lower the signal. Summed up: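 RT-PCR/capillary electrophoresis fluorescence of reporter mRNA, 24 h post-dose, in HepG2 cells carrying transfected cis-promoter reporter units. Bidirectional curve fitting against DMSO baseline captures gain or loss of signal.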

Assay [3] is described as follows: ATG_CMV_CIS: Attagene CIS-FACTORIAL HepG2 Assay for human CMV (Internal Marker) (AID 2282928).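 Further: endpoint acts as a background internal control marker rather than a target.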 Conditions: HepG2 CMV promoter reporter, transcription factor profiling; actives raise or lower the signal. In a few lines:
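Readout: fluorescent reporter cDNA fragments separated by capillary electrophoresis after RT-PCR and HpaI cut. Cells: HepG2 carrying transfected cis-promoter reporter constructs, dosed 24 h. Endpoint serves as background internal-marker control, fit bidirectionally versus DMSO.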

Assay [4] in a line: ATG_DR4_LXR_CIS: Attagene CIS-FACTORIAL HepG2 Assay for human Liver X Receptor (LXR), DR4 submotif (AID 2282929). The note with it: HepG2 Attagene DR4 cis-reporter, mRNA transcription; actives raise or lower the signal. In a few lines:
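HepG2 cells were transiently transfected with multiple cis-regulated reporter units and dosed for 24 hours. The DR4 reporter mRNA was quantified by RT-PCR, 6-FAM labelling and capillary electrophoresis. Bidirectional fits used DMSO as baseline.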

In assay [5] the target is Aryl hydrocarbon receptor (Homo sapiens) (UniProt P35869). Kind of assay: ATG_Ahr_CIS: Attagene CIS-FACTORIAL HepG2 Assay for human Aryl Hydrocarbon Receptor (Ahr) (AID 2282930). The note with it: HepG2 AhR cis-factorial reporter transcription; actives raise or lower the signal. Summed up: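 HepG2 cells transiently transfected with cis-element-driven multiplexed reporter transcription units; endogenous transcription factor activity measured as reporter mRNA 24 h after dosing. RT-PCR, 6-FAM labelling, HpaI digestion, capillary electrophoresis; bidirectional fitting versus DMSO baseline.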

Assay [6] is described as follows: ATG_AP_1_CIS: Attagene CIS-FACTORIAL HepG2 Assay for human Activator Protein 1 (AP-1) (AID 2282931). Conditions: HepG2 Attagene cis-factorial AP-1 reporter mRNA; actives raise or lower the signal. In a few lines:
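HepG2 cells transiently transfected with cis-element-driven reporter transcription units, dosed for 24 hours. Reporter mRNA measured by RT-PCR, 6-FAM labelling, HpaI digestion and capillary electrophoresis. Bidirectional fitting against DMSO baseline.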

A short description of assay [7]: ATG_AP_2_CIS: Attagene CIS-FACTORIAL HepG2 Assay for human Activator Protein 2 (AP-2) (AID 2282932). The note with it: HepG2 AP-2 cis-reporter, Attagene transcription factor profiling; actives raise or lower the signal. Summed up:
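Cells (HepG2) transfected with promoter-driven reporter constructs, treated 24 h. Total RNA reverse-transcribed, reporter cDNA PCR-amplified, FAM-labelled by primer extension, digested, resolved by capillary electrophoresis. Activity fitted both directions versus DMSO.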

Assay [8] is described as follows: ATG_BRE_CIS: Attagene CIS-FACTORIAL HepG2 Assay for human Bone Morphogenetic Protein (BMP) Response Element (BRE) (AID 2282933). The note with it: HepG2 BMP response element reporter, Attagene transcription factor profiling; actives raise or lower the signal. In a few lines: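 A HepG2 multiplex reporter system measured inducible reporter mRNA 24 h post-dosing. Detection: RT-PCR, 6-FAM primer extension, HpaI digestion, capillary electrophoresis. Activity fitted bidirectionally relative to DMSO.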

Assay [9] concerns the target Retinoic acid receptor alpha (Homo sapiens) (UniProt P10276). Kind of assay: ATG_DR5_RAR_CIS: Attagene CIS-FACTORIAL HepG2 Assay for human Retinoic Acid Receptor Alpha (RARE), DR5 submotif (AID 2282934).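 On AC50: reporter responds to endogenous RAR alpha beta and gamma in HepG2 not RARA alone.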 The note with it: HepG2 Attagene cis-factorial RARE DR5 reporter, mRNA; actives raise or lower the signal. Summed up:
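HepG2 cells transiently transfected with multiplexed reporter units under cis (DR5 RARE) promoters, so endogenous transcription factor activity is measured. After 24 h compound exposure, reporter mRNA is quantified by RT-PCR with fluorescent labelling and capillary electrophoresis; bidirectional fitting versus DMSO.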

Assay [10] concerns the target Transcription factor E2F1 (Homo sapiens) (UniProt Q01094). Kind of assay: ATG_E2F_CIS: Attagene CIS-FACTORIAL HepG2 Assay for human E2F Transcription Factor 1 (AID 2282935). Conditions: HepG2 Attagene cis-reporter, E2F reporter RNA transcripts; actives raise or lower the signal. In a few lines: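 First, HepG2 cells were transfected with reporter transcription units. Next, they were dosed for 24 h. Then RNA was isolated, converted to cDNA, PCR-amplified, FAM-labeled, HpaI-digested and analyzed by capillary electrophoresis.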

Drawing on PubChem BioAssay (EPA / NIEHS), this text covers outcome and AC50 for 24 compounds.

The source made the active and inactive calls. How the source made its calls: active means hit-call score of the fitted dose curve at least 0.9, where 1 is the maximum; inactive means score below 0.9.

CCAAT/enhancer-binding protein beta (Homo sapiens), sequence (P17676 whole entry, looked up): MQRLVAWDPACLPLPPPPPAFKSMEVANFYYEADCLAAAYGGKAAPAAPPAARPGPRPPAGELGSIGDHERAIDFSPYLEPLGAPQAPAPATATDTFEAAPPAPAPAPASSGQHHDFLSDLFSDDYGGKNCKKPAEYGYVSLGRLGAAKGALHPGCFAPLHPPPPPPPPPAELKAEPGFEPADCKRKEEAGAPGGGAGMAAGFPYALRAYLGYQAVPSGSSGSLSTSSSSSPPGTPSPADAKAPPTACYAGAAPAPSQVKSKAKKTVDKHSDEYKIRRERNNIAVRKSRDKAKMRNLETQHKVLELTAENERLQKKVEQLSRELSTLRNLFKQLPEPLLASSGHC
Aryl hydrocarbon receptor (Homo sapiens), sequence (P35869 whole entry, looked up): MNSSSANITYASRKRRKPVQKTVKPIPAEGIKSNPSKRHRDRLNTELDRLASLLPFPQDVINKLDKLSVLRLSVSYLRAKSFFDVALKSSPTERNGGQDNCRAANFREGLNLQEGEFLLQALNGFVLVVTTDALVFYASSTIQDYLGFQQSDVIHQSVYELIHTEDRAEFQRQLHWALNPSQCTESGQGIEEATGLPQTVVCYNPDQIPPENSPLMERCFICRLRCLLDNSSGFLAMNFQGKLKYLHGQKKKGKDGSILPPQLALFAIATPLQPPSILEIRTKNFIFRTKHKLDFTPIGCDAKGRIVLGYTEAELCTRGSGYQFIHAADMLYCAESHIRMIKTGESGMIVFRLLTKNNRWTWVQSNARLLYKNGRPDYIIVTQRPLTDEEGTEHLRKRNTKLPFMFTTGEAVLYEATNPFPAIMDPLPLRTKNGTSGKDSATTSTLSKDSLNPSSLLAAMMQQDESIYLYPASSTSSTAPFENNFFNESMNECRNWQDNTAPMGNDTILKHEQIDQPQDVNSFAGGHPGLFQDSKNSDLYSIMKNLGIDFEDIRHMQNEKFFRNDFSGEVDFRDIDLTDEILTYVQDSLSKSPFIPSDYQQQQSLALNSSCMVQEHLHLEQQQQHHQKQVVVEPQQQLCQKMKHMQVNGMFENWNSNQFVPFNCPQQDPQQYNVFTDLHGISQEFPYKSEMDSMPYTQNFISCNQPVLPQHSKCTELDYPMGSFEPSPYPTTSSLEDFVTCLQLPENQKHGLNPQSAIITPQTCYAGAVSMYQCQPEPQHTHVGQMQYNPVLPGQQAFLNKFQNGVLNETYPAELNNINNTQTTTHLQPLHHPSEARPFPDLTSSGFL
Transcription factor E2F1 (Homo sapiens), sequence (Q01094 whole entry, looked up): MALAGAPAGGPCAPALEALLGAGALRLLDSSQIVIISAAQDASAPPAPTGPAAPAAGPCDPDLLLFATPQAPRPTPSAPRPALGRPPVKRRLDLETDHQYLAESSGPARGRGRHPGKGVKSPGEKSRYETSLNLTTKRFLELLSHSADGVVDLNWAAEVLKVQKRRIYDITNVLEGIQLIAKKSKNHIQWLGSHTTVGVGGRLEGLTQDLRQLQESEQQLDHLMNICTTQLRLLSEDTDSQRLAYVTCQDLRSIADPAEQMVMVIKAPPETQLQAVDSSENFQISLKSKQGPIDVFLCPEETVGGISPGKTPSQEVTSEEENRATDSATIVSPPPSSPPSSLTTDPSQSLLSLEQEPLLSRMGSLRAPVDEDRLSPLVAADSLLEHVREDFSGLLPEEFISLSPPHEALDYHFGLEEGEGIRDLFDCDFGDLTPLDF
Retinoic acid receptor alpha (Homo sapiens), sequence (P10276 whole entry, looked up): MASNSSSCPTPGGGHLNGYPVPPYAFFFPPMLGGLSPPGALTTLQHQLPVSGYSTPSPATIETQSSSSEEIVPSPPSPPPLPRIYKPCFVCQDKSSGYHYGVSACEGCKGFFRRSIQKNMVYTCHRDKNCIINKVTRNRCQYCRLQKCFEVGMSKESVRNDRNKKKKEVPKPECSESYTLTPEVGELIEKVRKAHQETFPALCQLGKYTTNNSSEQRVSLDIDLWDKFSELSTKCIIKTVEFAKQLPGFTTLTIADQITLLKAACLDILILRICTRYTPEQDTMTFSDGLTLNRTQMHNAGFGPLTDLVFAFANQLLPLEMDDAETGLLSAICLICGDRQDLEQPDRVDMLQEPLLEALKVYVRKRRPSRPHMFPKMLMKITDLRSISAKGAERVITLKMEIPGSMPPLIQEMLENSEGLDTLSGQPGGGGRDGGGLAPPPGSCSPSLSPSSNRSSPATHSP

As for `CCOc1ccc(N)c([N+](=O)[O-])c1`, the call in [1], in [2], in assay [3], in [4], in [5] and in [6] was inactive. For the same compound, the outcome in assay [7], in [8], in assay [9] and in assay [10] was inactive.
`Cc1c(C)c([N+](=O)[O-])c(C(C)(C)C)c([N+](=O)[O-])c1C`: the result in [1], in [2], in assay [3], in assay [4], in assay [5] and in [6] was inactive. For the same compound, the result in assay [7], in assay [8] and in [10] was inactive. Further, the AC50 (commonly the concentration at which the activity in the assay is half-maximal) in [9] was 5.92 µM (active).
`O=C(O)CCCCCCCCCC(=O)O`: the compound was called inactive in assay [1], in assay [2], in [3], in assay [4], in assay [5] and in [6]. The compound was classed as inactive in [7], in [8], in assay [9] and in assay [10].
As for `O=C1OC(=O)c2cc(Oc3ccc4c(c3)C(=O)OC4=O)ccc21`, the result in assay [1], in [2], in assay [3], in assay [4], in assay [5] and in [6] was inactive. For the same compound, the outcome in assay [7], in assay [8], in assay [9] and in [10] was inactive.
For the compound `CC/C=C\C/C=C\C/C=C\CCCCCCCC(=O)O`, the AC50 was 173 µM (active) in assay [1], 153 µM (active) in [4] and 161 µM (active) in assay [6]. Also, the outcome in [2], in assay [3], in assay [5], in assay [7], in assay [8] and in assay [9] was inactive. Also, in assay [10], the compound was classed as inactive.
As to `C=CC(C)(C)C`, the compound was classed as inactive in [1], in assay [2], in [3], in [4], in assay [5] and in [6]. The call in assay [7], in assay [8], in assay [9] and in assay [10] was inactive.
As for `CCC(C)OC(=O)c1ccc(O)cc1` (stereo not given), the outcome in [1], in assay [2], in [4], in assay [5], in assay [6] and in assay [7] was inactive. Also, the call in assay [8], in assay [9] and in assay [10] was inactive. Also, in [3], the AC50 was 67.6 µM (active).
Regarding `O=C(Nc1cccc(C(F)(F)F)c1)c1cc(Br)cc(Br)c1O`, the AC50 was 100 µM (active) in assay [1]; 160 µM (active) in assay [3]; 38.3 µM (active) in assay [4]; 5.76 µM (active) in assay [7]; 1.08 µM (active) in [8]. Moreover, the result in assay [2], in assay [5], in assay [6], in [9] and in assay [10] was inactive.
`CNC(=S)N(C)C`: the outcome in assay [1], in assay [2], in [3], in assay [4], in assay [5] and in assay [6] was inactive. The compound was classed as inactive in assay [7], in assay [8], in assay [9] and in assay [10].
With `CNC(=S)NN`, the outcome in [1], in [2], in [3], in assay [4], in assay [5] and in [6] was inactive. Moreover, the compound was called inactive in assay [7], in [8], in [9] and in assay [10].
`O=C(C=Cc1ccccc1)OCc1ccccc1`: the compound was classed as inactive in [1], in assay [2], in assay [3], in assay [4], in assay [5] and in [6]. Besides, the compound was called inactive in assay [7], in assay [8], in assay [9] and in [10].
`CC(C)(c1cc(Br)c(OCCO)c(Br)c1)c1cc(Br)c(OCCO)c(Br)c1`: the AC50 in assay [1] was 38.7 µM (active); in [2], 45.3 µM (active); in assay [3], 36.7 µM (active); in assay [4], 15.6 µM (active); in assay [6], 36.6 µM (active); in assay [7], 10.5 µM (active). Moreover, the AC50 in assay [9] is 0.22 µM (active); in [10], 36 µM (active). The outcome in assay [5] and in [8] was inactive.
`O=C(Nc1ccccc1SSc1ccccc1NC(=O)c1ccccc1)c1ccccc1`: the compound was called inactive in assay [1], in assay [2], in assay [3], in assay [4], in assay [7] and in assay [8]. Moreover, the result in assay [9] and in assay [10] was inactive. The AC50 in assay [5] was 2.79 µM (active); in assay [6], 62.4 µM (active).
In the case of `CCCC(C)CCC(C)=O` (stereo not given), the result in assay [1], in assay [2], in [3], in assay [4], in assay [5] and in [6] was inactive. For the same compound, the compound was called inactive in [7], in [8], in assay [9] and in [10].
Take `CC=C1CC2C=CC1C2` (stereo not given): the compound was classed as inactive in assay [1], in [2], in assay [3], in assay [5], in [7] and in [8]. Further, the compound was called inactive in assay [9] and in assay [10]. Further, the AC50 is 26.5 µM (active) in [4] and 67.1 µM (active) in assay [6].
`C=CC(C)(CCC=C(C)C)OC(=O)C(C)C` (stereo not given): the outcome in assay [1], in assay [2], in assay [4], in assay [5], in assay [7] and in assay [8] was inactive. For the same compound, the compound was called inactive in [9] and in [10]. The AC50 in assay [3] is 141 µM (active); in [6] it was 146 µM (active).
As for `CC=CCO`, the compound was classed as inactive in assay [1], in [2], in [3], in assay [4], in assay [5] and in [6]. Besides, the outcome in assay [7], in assay [8], in [9] and in assay [10] was inactive.
For `Nc1cccc(C(F)(F)F)c1`, the compound was called inactive in [1], in [2], in [3], in assay [4], in assay [5] and in assay [6]. Moreover, the outcome in assay [7], in assay [8], in assay [9] and in assay [10] was inactive.
With `O=C1CCCN1CCO`, the result in [1], in assay [2], in assay [3], in assay [4], in assay [5] and in assay [6] was inactive. The compound was called inactive in assay [7], in assay [8], in assay [9] and in [10].
On to `CC(=O)Oc1ccc(C(C)=O)cc1`, for which the compound was classed as inactive in assay [1], in [2], in [3], in [4], in assay [5] and in assay [6]. Also, the compound was classed as inactive in [7], in [8], in assay [9] and in assay [10].
For `C[Si](C)(CCCN)O[Si](C)(C)CCCN`, the outcome in [1], in assay [2], in assay [3], in assay [4], in [5] and in assay [6] was inactive. Also, the outcome in assay [7], in assay [8], in assay [9] and in assay [10] was inactive.
On to `Clc1nc2ccccc2s1`, for which the result in assay [1], in assay [2], in [3], in [4], in assay [5] and in [6] was inactive. Further, the compound was called inactive in assay [7], in assay [8], in [9] and in assay [10].
For the compound `NC(=O)c1ccccc1O`, the compound was called inactive in assay [1], in assay [2], in [3], in assay [4], in [5] and in assay [6]. Also, the outcome in assay [7], in [8], in assay [9] and in assay [10] was inactive.
For the compound `CC(C)C1=CC2=CC[C@@H]3[C@](C)(CCC[C@@]3(C)C(=O)O)[C@H]2CC1`, the call in [1], in assay [2], in assay [7], in assay [8], in assay [9] and in assay [10] was inactive. Also, the AC50 was 135 µM (active) in [3], 3.7 µM (active) in assay [4], 31.6 µM (active) in [5] and 149 µM (active) in assay [6].
